This is part of a sample that, as a whole, favours compounds with a hit. Of some 83,000 tested, about 20% had one in any assay.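 Values shown are percent growth following 48 h exposure of cells in 96-well plates to a single concentration of compound; below 10 was considered active.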 Calls of active or inactive are those of the source.
Columns and labels:
Test in all cases: NCI-60 one-dose screen, 48 h (100 = growth as untreated, 0 = no growth, -100 = all killed)
RPMI-8226 leukemia = conditions: 10 µM unless noted
OVCAR-8 ovarian = conditions: 10 µM unless noted
OVCAR-5 ovarian = conditions: 10 µM unless noted
OVCAR-4 ovarian = conditions: 10 µM unless noted
SK-OV-3 ovarian = conditions: 10 µM unless noted
IGROV1 ovarian = conditions: 10 µM unless noted
OVCAR-3 ovarian = conditions: 10 µM unless noted
HS 578T breast = conditions: 10 µM
NCI/ADR-RES ovarian = conditions: 10 µM unless noted
T-47D breast = conditions: 10 µM unless noted
BT-549 breast = conditions: 10 µM unless noted
MDA-MB-435 melanoma = conditions: 10 µM unless noted
SW-620 colon = conditions: 10 µM unless noted
MCF7 breast = conditions: 10 µM unless noted
HCT-116 colon = conditions: 10 µM unless noted
HCC-2998 colon = conditions: 10 µM unless noted
KM12 colon = conditions: 10 µM unless noted
SR leukemia = conditions: 10 µM unless noted

Measured: growth

CCCCCCCCCCCCCC(=S)NCCCC[C@H](NC(=O)OCc1ccccc1)C(=O)Nc1ccccc1
inactive: RPMI-8226 leukemia 32% | OVCAR-8 ovarian 40.3% | OVCAR-5 ovarian 89.5% | OVCAR-4 ovarian 54.6% | SK-OV-3 ovarian 78.2% | IGROV1 ovarian 54% | OVCAR-3 ovarian 22.1% | HS 578T breast 61.1% | NCI/ADR-RES ovarian 34.8% | T-47D breast 43.5% | BT-549 breast 107% | MDA-MB-435 melanoma 51.4% | SW-620 colon 32.7% | MCF7 breast 42.4% | HCT-116 colon 25%

CC(C)=CCC[C@H](C)c1ccc(C)c2c1OCN(CCO)C2
inactive: RPMI-8226 leukemia 83.2% | OVCAR-8 ovarian 86.3% | OVCAR-5 ovarian 83.7% | OVCAR-4 ovarian 79% | SK-OV-3 ovarian 105% | IGROV1 ovarian 66.7% | OVCAR-3 ovarian 86.1% | HS 578T breast 75.6% | NCI/ADR-RES ovarian 73.5% | T-47D breast 70% | BT-549 breast 95.8% | MDA-MB-435 melanoma 101% | SW-620 colon 100% | MCF7 breast 83.9% | HCT-116 colon 71.8% | HCC-2998 colon 84.4% | KM12 colon 103%

COc1cc(/C=C2\C(=O)Nc3ccc(N(C)C)cc32)cc(OC)c1OC
active: HS 578T breast -18.2% | NCI/ADR-RES ovarian 0.228% | BT-549 breast 6.82% | MDA-MB-435 melanoma -37.7% | SW-620 colon 8.08%
inactive: SR leukemia 19.1% | RPMI-8226 leukemia 14.3% | OVCAR-5 ovarian 71.1% | OVCAR-4 ovarian 42.1% | SK-OV-3 ovarian 45.5% | IGROV1 ovarian 16.6% | T-47D breast 34.3% | MCF7 breast 12% | HCT-116 colon 13.7% | HCC-2998 colon 49.1%

Brc1cccc(-n2ncc3c(Nc4ccc(-c5nnc(-c6ccccc6)o5)cc4)ncnc32)c1
inactive: SR leukemia 119% | RPMI-8226 leukemia 117% | OVCAR-5 ovarian 104% | OVCAR-4 ovarian 107% | SK-OV-3 ovarian 110% | IGROV1 ovarian 112% | OVCAR-3 ovarian 99.6% | HS 578T breast 110% | NCI/ADR-RES ovarian 98.6% | BT-549 breast 101% | MDA-MB-435 melanoma 106% | MCF7 breast 99.5% | HCT-116 colon 94.7% | HCC-2998 colon 100% | KM12 colon 102%

CC(=O)c1c(O)c(C)c(O)c2c1OC1=CC(=O)/C(=C(/C)N)C(=O)C12C (stereo unspecified)
inactive: SR leukemia 69% | RPMI-8226 leukemia 68.6% | OVCAR-5 ovarian 98.5% | OVCAR-4 ovarian 88.1% | SK-OV-3 ovarian 101% | IGROV1 ovarian 89.1% | OVCAR-3 ovarian 103% | HS 578T breast 91.5% | T-47D breast 74.9% | BT-549 breast 89.3% | MDA-MB-435 melanoma 103% | SW-620 colon 99.4% | MCF7 breast 85.4% | HCT-116 colon 63.4% | HCC-2998 colon 103% | KM12 colon 88%

Nc1nc2ccc([C@@H]3Nc4ccc5[nH]ncc5c4[C@H]4[C@H]5CCC(C5)[C@H]43)cc2s1
inactive: SR leukemia 51.1% | RPMI-8226 leukemia 19.5% | OVCAR-5 ovarian 21.3% | OVCAR-4 ovarian 14.4% | IGROV1 ovarian 33.3% | NCI/ADR-RES ovarian 17.4% | BT-549 breast 36.7% | HCT-116 colon 12.1% | HCC-2998 colon 49.3%
active: SK-OV-3 ovarian -17.5% | OVCAR-3 ovarian -6.66% | HS 578T breast 8.66% | MDA-MB-435 melanoma -62.4% | SW-620 colon -3.94% | MCF7 breast -0.0226% | KM12 colon 3.63%

CCOc1cccc(/C=N/NC(=O)Cc2ccc(Nc3ccnc(C(F)(F)F)c3)cc2)c1O
active: RPMI-8226 leukemia 4.35% | MCF7 breast 5.26%
inactive: OVCAR-8 ovarian 16.7% | OVCAR-5 ovarian 19.6% | OVCAR-4 ovarian 22% | SK-OV-3 ovarian 20% | IGROV1 ovarian 11.3% | OVCAR-3 ovarian 39.7% | HS 578T breast 76.4% | NCI/ADR-RES ovarian 48% | T-47D breast 15.7% | BT-549 breast 40.7% | MDA-MB-435 melanoma 40.3% | SW-620 colon 21.5% | HCT-116 colon 20.9% | HCC-2998 colon 37.4% | KM12 colon 30.1%

CC(=O)c1cc(C(=O)c2ccc3c(c2)Sc2ccccc2N3)c2c(C)cccn12
inactive: RPMI-8226 leukemia 15.7% | OVCAR-8 ovarian 18.8% | OVCAR-5 ovarian 45.4% | OVCAR-4 ovarian 47% | SK-OV-3 ovarian 25.1% | IGROV1 ovarian 34.1% | HS 578T breast 56.2% | T-47D breast 58.1% | BT-549 breast 18.2% | SW-620 colon 28.8% | MCF7 breast 24.5% | HCC-2998 colon 22.8%
active: OVCAR-3 ovarian -27.5% | NCI/ADR-RES ovarian 9.46% | MDA-MB-435 melanoma -26.9% | HCT-116 colon 6.07%

COc1ccc(-n2nc(C(=O)NCC(=O)Nc3nc4cc(OC)ccc4s3)c3ccccc3c2=O)cc1
inactive: RPMI-8226 leukemia 39.1% | OVCAR-5 ovarian 44.6% | T-47D breast 17% | MDA-MB-435 melanoma 42.5% | SW-620 colon 47.6% | HCC-2998 colon 55.8%
active: OVCAR-8 ovarian -12.4% | OVCAR-4 ovarian -20.4% | SK-OV-3 ovarian -18.5% | IGROV1 ovarian -3.66% | OVCAR-3 ovarian 3.53% | HS 578T breast -4.47% | NCI/ADR-RES ovarian 1.75% | BT-549 breast -23.4% | MCF7 breast -6.52% | HCT-116 colon 2.56%

COc1ccc2c(c1)CCCC21C(=O)Nc2ccccc21 (stereo unspecified)
inactive: RPMI-8226 leukemia 96.9% | OVCAR-8 ovarian 95.5% | OVCAR-5 ovarian 106% | OVCAR-4 ovarian 98.8% | SK-OV-3 ovarian 100% | IGROV1 ovarian 102% | OVCAR-3 ovarian 69.6% | HS 578T breast 107% | NCI/ADR-RES ovarian 104% | T-47D breast 85.2% | BT-549 breast 101% | MDA-MB-435 melanoma 101% | SW-620 colon 107% | MCF7 breast 95.7% | HCT-116 colon 102% | HCC-2998 colon 112% | KM12 colon 97.5%

COCCn1c(Nc2ccc(C(=O)NO)cc2)nc2ccccc21
inactive: RPMI-8226 leukemia 44% | OVCAR-8 ovarian 37.3% | OVCAR-5 ovarian 47.4% | OVCAR-4 ovarian 72.2% | SK-OV-3 ovarian 49.2% | IGROV1 ovarian 57.5% | OVCAR-3 ovarian 83.5% | HS 578T breast 80.7% | T-47D breast 35.3% | BT-549 breast 86.6% | MDA-MB-435 melanoma 46% | SW-620 colon 29.6% | MCF7 breast 61.4% | HCT-116 colon 19.4% | HCC-2998 colon 73.3% | KM12 colon 51.9%
active: NCI/ADR-RES ovarian -9.22%

COc1ccc(/C=C/C(=O)c2ccc(NC(=O)CSc3nnc(-c4ccc(OC)cc4)n3-c3ccccc3)cc2)cc1
active: HCT-116 colon 4.27%
inactive: RPMI-8226 leukemia 77.5% | OVCAR-8 ovarian 92.2% | OVCAR-5 ovarian 108% | OVCAR-4 ovarian 100% | SK-OV-3 ovarian 100% | IGROV1 ovarian 111% | OVCAR-3 ovarian 103% | HS 578T breast 91.2% | NCI/ADR-RES ovarian 102% | T-47D breast 92.9% | BT-549 breast 99.7% | MDA-MB-435 melanoma 98.3% | SW-620 colon 102% | MCF7 breast 77.1% | HCC-2998 colon 104% | KM12 colon 102%

Nc1cccc(S(=O)(=O)c2cccc(N)c2)c1
inactive: RPMI-8226 leukemia 110% | OVCAR-8 ovarian 113% | OVCAR-5 ovarian 99.7% | OVCAR-4 ovarian 102% | SK-OV-3 ovarian 120% | IGROV1 ovarian 114% | OVCAR-3 ovarian 113% | HS 578T breast 118% | NCI/ADR-RES ovarian 115% | T-47D breast 104% | BT-549 breast 111% | MDA-MB-435 melanoma 111% | SW-620 colon 115% | MCF7 breast 105% | HCT-116 colon 112% | HCC-2998 colon 126% | KM12 colon 129%

Cc1ccc(NC(=O)c2nc(S(C)(=O)=O)oc2-c2ccc(F)cc2)cc1Nc1ccc2ncn(C)c(=O)c2c1
active: OVCAR-3 ovarian -58.5% | T-47D breast -9.98% | SW-620 colon -6.67% | HCT-116 colon -10.8%
inactive: RPMI-8226 leukemia 19.3% | OVCAR-8 ovarian 30.6% | OVCAR-5 ovarian 102% | OVCAR-4 ovarian 104% | SK-OV-3 ovarian 107% | IGROV1 ovarian 61.4% | HS 578T breast 106% | NCI/ADR-RES ovarian 96.2% | BT-549 breast 66.3% | MDA-MB-435 melanoma 69.4% | MCF7 breast 52.5% | HCC-2998 colon 99.7% | KM12 colon 59.2%

NC(=O)Nc1ccc2ncnc(Nc3cccc(O)c3)c2c1
inactive: RPMI-8226 leukemia 112% | OVCAR-8 ovarian 98.9% | OVCAR-5 ovarian 98.1% | OVCAR-4 ovarian 112% | SK-OV-3 ovarian 87.5% | IGROV1 ovarian 107% | OVCAR-3 ovarian 82.8% | HS 578T breast 105% | NCI/ADR-RES ovarian 96.7% | T-47D breast 76.6% | BT-549 breast 108% | MDA-MB-435 melanoma 101% | SW-620 colon 99.1% | MCF7 breast 97.3% | HCT-116 colon 109% | HCC-2998 colon 102% | KM12 colon 96.1%

C=CCn1c(SCC(=O)Nc2ccc(/C(C)=N\O)cc2)nnc1-c1cc(-c2ccccc2)nc2ccccc12
active: IGROV1 ovarian 0.364%
inactive: RPMI-8226 leukemia 47.1% | OVCAR-8 ovarian 53.5% | OVCAR-5 ovarian 85.8% | OVCAR-4 ovarian 75% | SK-OV-3 ovarian 79.6% | OVCAR-3 ovarian 58.3% | HS 578T breast 85.8% | NCI/ADR-RES ovarian 52.8% | T-47D breast 15.2% | BT-549 breast 54% | MDA-MB-435 melanoma 56.1% | SW-620 colon 51.9% | MCF7 breast 21% | HCT-116 colon 44% | HCC-2998 colon 62.1% | KM12 colon 44.8%

CSCCC1NC(=O)C(C(C)=Nc2ccccc2)=C1O (stereo unspecified)
inactive: RPMI-8226 leukemia 115% | OVCAR-8 ovarian 111% | OVCAR-5 ovarian 120% | OVCAR-4 ovarian 100% | SK-OV-3 ovarian 101% | IGROV1 ovarian 103% | OVCAR-3 ovarian 117% | HS 578T breast 105% | NCI/ADR-RES ovarian 104% | T-47D breast 103% | BT-549 breast 105% | MDA-MB-435 melanoma 95.4% | SW-620 colon 104% | MCF7 breast 91.3% | HCT-116 colon 107% | HCC-2998 colon 113% | KM12 colon 79.3%

C[C@]12CCc3nc(Nc4ccc(O)cc4)sc3C1=CC[C@@H]1[C@@H]2CC[C@]2(C)/C(=N/NC(N)=S)CC[C@@H]12
active: RPMI-8226 leukemia -16.3% | OVCAR-8 ovarian 4.45% | OVCAR-4 ovarian -16.9% | SK-OV-3 ovarian -19% | IGROV1 ovarian -61.2% | OVCAR-3 ovarian -68.8% | HS 578T breast -4.57% | T-47D breast -31.6% | BT-549 breast 9.89% | MDA-MB-435 melanoma -68.5% | SW-620 colon -62% | MCF7 breast -35% | HCT-116 colon -81% | HCC-2998 colon -18.2% | KM12 colon -64.9%
inactive: OVCAR-5 ovarian 49.9% | NCI/ADR-RES ovarian 15%
